Screening data: PubChem BioAssay, National Center for Advancing Translational Sciences (NCATS)
Rows were chosen to be rich in hits. Some 21% of all compounds tested hit in one or more screens of this group.
Pf growth 48h – P. falciparum growth inhibition at 48 hours (one generation). P. falciparum luciferase growth in erythrocytes, 48 h. Potency, µM (doses to about 28.7 µM), without a hit: at the top dose activity change, negative = inhibition, usual class: inhibitors. 310,000 tested, 5.9% active; note: potency is the fitted concentration of half-maximal effect; % is set by controls: 0 for no effect and ±100 for the full control effect
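Luciferase-expressing P. falciparum in infected erythrocytes (2% hematocrit, 0.1% parasitemia final) in RPMI 1640/0.5% Albumax were exposed to compound for 48 hours at 37 C, 5% CO2; growth read as luminescence.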
Pf growth 96h – P. falciparum growth inhibition at 96 hours | Potency, µM (top dose mostly 28.7 µM), inactives show at the highest dose activity change, negative = inhibition, hits mostly inhibitors | AID 504834 | P. falciparum luciferase reporter growth, 96 h | 320,000 tested, 6.9% active; note: potency is the fitted concentration of half-maximal effect; % is set by controls: 0 for no effect and ±100 for the full control effect
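P. falciparum expressing integrated firefly luciferase grown in erythrocytes (2% hematocrit, 0.05% parasitemia final) with compounds for 96 hours at 37 C, 5% CO2. Growth inhibition read as loss of luminescence after adding luciferase detection reagent.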
Shiga toxin inh – blocks Shiga toxin action in Vero cells; 290,000 tested, 9.2% active; Vero cells, Shiga toxin protein synthesis inhibition reporter; inhibition, % at 38.7 µM; AID 2315; in the data active = inhibition mostly above about 28%, no sharp cut-off; inactive = mostly below about 43%; note: 0% is about no effect
AMA1 RON2 block – AMA1-RON2 (P. falciparum) interaction inhibition; 360,000 tested, 0.2% active; AlphaScreen AMA1-biotinylated RON2 peptide binding; Potency, µM (titrated, usually from 58.2 µM), for inactives: at the top dose activity change, negative = inhibition, hits mostly inhibitors;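 note: potency is the fitted concentration of half-maximal effect; 0% = vehicle wells and -100% = peptide control; nearly all actives have a fitted effect of over 45% in size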
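AMA1 (3D7) with his tag at 25 nM final met compounds first, then biotinylated RON2 peptide at 25 nM; detection used donor plus acceptor beads, 10 µg/mL apiece, read by AlphaScreen after 30 min at room temperature.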
Cycloheximide cs – counter-screen hit for Shiga toxin inhibitors, cycloheximide; cell reporter, cycloheximide protein synthesis inhibition counterscreen; max response, %; 300,000 tested, 12% active; in the data active = max response mostly above about 13%, no sharp cut-off; inactive = mostly below about 14%; note: read at 38.3 µM for the half of the compounds with a filed dose; 0% is about no effect
HCV inh – HCV inhibition | Potency, µM (doses to about 41.8 µM), without a hit: at the highest dose activity change, negative = inhibition, actives largely listed as inhibitors | AID 651820 | Huh7.5.1 HCVcc-Cre infection, luciferase reporter, 44 h | 340,000 tested, 3.4% active; note: potency is the fitted concentration of half-maximal effect; % is set by controls: 0 for no effect and ±100 for the full control effect
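HCVcc-Cre virus at an moi near 0.5 was added right after compound to cells cultured 4 h from seeding (1,000 cells/well). Luciferase activity was determined 44 h later, 15 min after substrate addition at RT.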
* marks the source's active call; other numbers are inactive results; u = inconclusive; x = no result shown; + = active, no number; [ ] = remark or other dose. Unless noted, calls come from the whole dose curve; as a rule, active = well fitted curve in the direction sought with a large enough effect; inconclusive = small, poorly fitted or top-dose-only effect, or another doubt; inactive = no such curve, though single readings can be large; an effect the other way counts as inactive or inconclusive.

SMILES | Pf growth 48h | Pf growth 96h | Shiga toxin inh | AMA1 RON2 block | Cycloheximide cs | HCV inh
Cc1ccc(C(=O)NNC(=O)c2cccc(Br)c2)cc1 | 22% | u | 11 | 37% | 9 | 29%
COc1ccc(NC(=O)CN(C)C(=O)c2oc3c(ccc4ccccc43)c2C)cc1 | 0.19µM* | 0.19µM* | x | -5% | x | u
Cc1ccccc1OCC(=O)Nc1ccc2c(c1)OCO2 | 49% | x | 157* | -4% | 32* | -23%
CC(C)C(NC(=O)OCc1ccccc1)C(=O)OCC(=O)N1CCCCC1 (configuration not stated) | 117% | -16% | 69* | 9% | 44* | -11%
COc1cc([N+](=O)[O-])c2nccnc2c1 | 17% | 9.3µM* | -14 | -8% | -3 | 17%
CCn1cc(CCCC(=O)NCc2ccc(OC)cc2)c2ccccc21 | 2.3µM* | 5% | -1 | -14% | 9 | u
COC(=O)c1ccc(Cn2c(C)c(C(=O)NCc3cccs3)sc2=O)o1 | x | x | x | -2% | x | x
COCCNC(=O)c1cc2sc3ccccc3c2s1 | 78% | 24% | 89* | -2% | 58* | u
OC[C@H]1O[C@@H](c2nc(-c3ccc(CN4CCOCC4)cc3)no2)[C@H](O)[C@@H](O)[C@H]1O | x | x | x | 1% | x | x
O=C(Cc1ccc(S(=O)(=O)N2CCOCC2)s1)Nc1ccc(N2CCOCC2)cc1 | 171% | 258% | 16 | -16% | 9 | 15%
Cc1ccc(O)c(C(=O)CC(=O)c2cccc(F)c2)c1 | u | x | 61* | 39% | 38* | u
Cc1cccc(COCCN2CCN(S(=O)(=O)c3ccccc3)CCC2=O)c1 | -8% | 15µM* | 9 | 10% | -6 | 4%
Cc1ccc(C(=O)/C=C2/NC(=O)CS2)cc1 | 185% | 184% | 45* | 3% | 25* | -1%
CN1CCN(CCCN2c3ccccc3Sc3ccc(S(=O)(=O)N(C)C)cc32)CC1 | 13µM* | 3.6µM* | x | -10% | x | u
COC(=O)c1cc(S(=O)(=O)NCc2ccc(Br)cc2)c[nH]1 | 9% | -1% | -15 | 1% | -1 | 9%
CCc1ccc(/C=N/n2c(COc3ccccc3)n[nH]c2=S)cc1 | 8% | 6% | -16 | 84% | -4 | -7%
COc1cccc(N2C(=O)N(c3ccccc3)C3CS(=O)(=O)CC32)c1 (configuration not stated) | -3% | 48% | -24 | 2% | -3 | 22%
COCCN(CC1CCCN(C2Cc3ccccc3C2)C1)C(=O)c1ccc(C(C)=O)cc1 (configuration not stated) | u | 49% | 16 | 7% | 5 | 6%
O=C1NC(Cc2ccc(O)cc2)c2nc3ccc(Br)cc3c(=O)n2-c2ncccc21 (configuration not stated) | x | x | x | 13% | x | x
COc1ccc(CC(=O)Nc2cccc(-c3cn4ccccc4n3)c2)cc1 | 39% | 45% | + | -7% | 46* | u
N#Cc1nc(-c2ccccc2F)oc1NCc1ccccc1 | x | u | 26 | 0% | 18* | -16%
O=C(CSc1nccn1Cc1ccc(F)cc1)NC1CCCCC1 | x | x | x | -5% | x | x
CC(=O)Nc1cccc(C(=O)OC(C(=O)c2ccc(C)c(C)c2)c2ccccc2)c1 (configuration not stated) | u | 10µM* | -12 | -18% | -3 | u
CC1CCCCC1NC(=O)C1CCN(c2c3c(nc4ncnn24)CCC3)CC1 (configuration not stated) | 9.3µM* | -8% | -3 | -11% | -6 | u
Fc1ccc(-c2nnc(CSc3nnc4ccccn34)o2)cc1 | 95% | 129% | 22 | -16% | 40* | 8%
SMILES | Pf growth 48h | Pf growth 96h | Shiga toxin inh | AMA1 RON2 block | Cycloheximide cs | HCV inh
Cc1cccc(NC(=O)c2ccc(C)c(S(=O)(=O)N3CCCCC3)c2)n1 | 22% | u | x | 1% | x | 10%
O=C(Nc1cccc(S(=O)(=O)N2CCCC2)c1)c1cc(-c2ccccn2)nc2ccccc12 | 12µM* | u | -9 | 5% | 8 | u
Cc1cc(C)c(C#N)c(SCC(=O)Nc2nnc(-c3ccccc3)s2)n1 | 4% | x | 6 | -4% | -2 | -7%
CCn1c(SCC(=O)N2c3ccccc3CCc3ccccc32)nnc1-c1ccc(OC)cc1 | 4.1µM* | 9.3µM* | 15 | 6% | -3 | u
CCCCn1c(N)c(N(CCOC)C(=O)COC(=O)c2ccccc2NCCO)c(=O)[nH]c1=O | x | x | x | 2% | x | 3%
O=C(CN1CCCc2ccccc21)N/N=C/c1c(O)ccc2ccccc12 | u | u | 48* | 2% | 34* | 10µM*
CC1N=C(SCC(=O)c2ccc(F)cc2)N2C(C)N=C(SCC(=O)c3ccc(F)cc3)N12 (configuration not stated) | x | x | x | 103% | x | x
CCCCc1ccc(NC(=S)N2CCCC2)cc1 | 6% | u | 69* | -5% | 48* | 8%
COc1cc(CC(=O)OCC(=O)N(C)C2CCCCC2)cc(OC)c1OC | x | x | x | 4% | x | 2%
CC(=O)N1N=C(c2cccc(NS(=O)(=O)c3ccc(C)cc3)c2)CC1c1ccco1 (configuration not stated) | u | u | -1 | -7% | 6 | 3.2µM*
C=CCN(CC=C)CCCOc1ccc(Br)cc1Cl | 26% | 100% | 5 | -17% | 16 | -2%
O=C(NCC(=O)N1CCCCCC1)c1ccc(Br)cc1 | 30% | 45% | 47* | -2% | 34* | 5%
Fc1ccc(-n2nnc(-c3ccccc3)n2)cc1 | 7% | 23% | -7 | 9% | -3 | -5%
CC1=C(C(=O)N2CCOCC2)CC(CC(=O)NCCc2ccccn2)C(=O)N1Cc1ccccc1 (configuration not stated) | x | x | x | 5% | x | x
C=CCn1c(Cc2c(C)[nH]c3ccccc23)nnc1SCC(=O)NCc1ccc(F)cc1 | 8.3µM* | 0.26µM* | -3 | -4% | -2 | 0%
CN(CC(=O)Nc1ccccc1Cl)C(=O)COC(=O)CSc1ccc(Cl)cc1 | -5% | -17% | x | 0% | x | -2%
COc1ccc(S(=O)(=O)N2CCCC(C(=O)NCCC(C)C)C2)cc1 (configuration not stated) | u | -5% | 12 | 4% | -1 | -5%
